The source of these data is PubChem BioAssay (NCI).

Compounds without any hit were thinned out: in the full panel of roughly 83,000, 20% have a hit.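 For each line, cells grew in 96-well plates with the test compound present at a single concentration for 48 hours.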 A number with no mark means an inactive call. The source made the active and inactive calls. The calls were made as follows: active = growth percent below 10; inactive = the rest.

Some test systems named below: DU-145 prostate; K-562 leukemia; MALME-3M melanoma; MDA-MB-231 breast; RXF 393 renal; SF-268 CNS; SF-295 CNS; SF-539 CNS; UACC-257 melanoma; M14 melanoma; HCT-15 colon; HT29 colon; SNB-75 CNS; SNB-19 CNS; U251 CNS; PC-3 prostate; SK-MEL-5 melanoma; UACC-62 melanoma; LOX IMVI melanoma; SK-MEL-28 melanoma.
What all share (assay): NCI-60 one-dose screen, 48 h (100 = growth as untreated, 0 = no growth, -100 = all killed)
What all share (conditions): 10 µM unless noted

Consider `Cc1cccc(/C=C/c2ccc(NC(=S)NCCCCN(C)C)cc2)c1`, for which the growth in the assay with DU-145 prostate is -82.7% (active); in the assay with K-562 leukemia, 3.99% (active); in the assay with MALME-3M melanoma, -96.1% (active); with MDA-MB-231 breast, -94.4% (active); with RXF 393 renal, -91.8% (active); in the assay on SF-268 CNS, -52.4% (active). Moreover, the growth is -95.6% (active) in the assay on SF-295 CNS; -86.4% (active) in the assay with SF-539 CNS; -65.4% (active) in the assay on UACC-257 melanoma; -64.4% (active) in the assay on M14 melanoma; -99.4% (active) in the assay on HCT-15 colon; -64.2% (active) in the assay with HT29 colon. In addition, the growth in the assay on SNB-75 CNS is -84.4% (active); with SNB-19 CNS, -84% (active); with U251 CNS, -64.8% (active); in the assay with PC-3 prostate, -40.4% (active); with SK-MEL-5 melanoma, -92.3% (active); in the assay on UACC-62 melanoma, -88.4% (active). For the same compound, the growth with LOX IMVI melanoma is -99.1% (active); in the assay with SK-MEL-28 melanoma, -96.5% (active).
For the compound `Cc1cc(C(NC(=O)C2CC3(CC(Nc4cccc5c4C(=O)N(C4CCC(=O)NC4=O)C5=O)C3)C2)c2ccc3c(c2)OC(F)(F)O3)c(O)c2ncccc12` (stereo not given), the growth in the assay with DU-145 prostate was 17.2%; in the assay on K-562 leukemia, 10.8%; in the assay with MALME-3M melanoma, 9.46% (active); with MDA-MB-231 breast it was 25.2%; in the assay on RXF 393 renal, 23%; with SF-268 CNS, 14.4%. The growth with SF-295 CNS is 8.11% (active); in the assay on SF-539 CNS, -24.9% (active); in the assay on UACC-257 melanoma it was -11% (active); in the assay with M14 melanoma, -30.4% (active); in the assay on HCT-15 colon it was 21.1%; with HT29 colon, 29.1%. For the same compound, the growth in the assay with SNB-75 CNS was 25.1%; in the assay with SNB-19 CNS it was 7.79% (active); in the assay on U251 CNS, 7.11% (active); with PC-3 prostate it was 17.8%; in the assay with SK-MEL-5 melanoma it was -64.5% (active); in the assay with UACC-62 melanoma, -41% (active). Moreover, the growth was -4.96% (active) in the assay with LOX IMVI melanoma and 0.772% (active) in the assay with SK-MEL-28 melanoma.
In the case of `COc1ccc2nc(NC(=O)c3ccc(N(C)C)cc3)sc2c1`, the growth in the assay with DU-145 prostate was 83.4%; with K-562 leukemia it was 60.2%; in the assay with MALME-3M melanoma it was 72.7%; with MDA-MB-231 breast, 92.7%; in the assay on RXF 393 renal, 110%; in the assay with SF-268 CNS, 90.2%. The growth was 59% with SF-295 CNS; 90% in the assay with SF-539 CNS; 80.6% with UACC-257 melanoma; 87.4% in the assay on M14 melanoma; 59.4% in the assay with HCT-15 colon; 100% in the assay on HT29 colon. For the same compound, the growth with SNB-75 CNS is 101%; with SNB-19 CNS it was 84.4%; in the assay on U251 CNS, 93.5%; with PC-3 prostate, 71.3%; in the assay with SK-MEL-5 melanoma, 55.7%; in the assay with UACC-62 melanoma it was 69.9%. For the same compound, the growth in the assay with LOX IMVI melanoma is 87%; in the assay on SK-MEL-28 melanoma, 95%.
`CN1CCN(C(=O)CCN(C(=O)Oc2cc3c(c4ccccc24)[C@H](CCl)CN3C(=O)c2cc3cc(OCCCN4CCC4)ccc3[nH]2)[C@H]2CCSSC2)CC1`: the growth is -84.3% (active) with DU-145 prostate; -42.9% (active) with K-562 leukemia; -86.8% (active) in the assay on MALME-3M melanoma; -89.6% (active) in the assay on MDA-MB-231 breast; -86.7% (active) in the assay with RXF 393 renal; -50.4% (active) in the assay with SF-268 CNS. For the same compound, the growth was -71% (active) in the assay on SF-295 CNS; -94% (active) in the assay on SF-539 CNS; -77.9% (active) with UACC-257 melanoma; -62.5% (active) in the assay with M14 melanoma; -37% (active) in the assay with HCT-15 colon; -69.8% (active) with HT29 colon. Further, the growth with SNB-75 CNS is -58.5% (active); in the assay on SNB-19 CNS, -50.7% (active); in the assay on U251 CNS it was -65.9% (active); with PC-3 prostate it was -65% (active); in the assay on SK-MEL-5 melanoma, -93.7% (active); in the assay on UACC-62 melanoma, -81.9% (active). For the same compound, the growth was -71.8% (active) in the assay on LOX IMVI melanoma and -89.2% (active) with SK-MEL-28 melanoma.
As to `COc1ccc2[nH]c(O)c(N=Nc3nc(-c4ccccc4)cs3)c2c1`, the growth in the assay with DU-145 prostate is 34.6%; in the assay on K-562 leukemia it was 28.9%; in the assay on MALME-3M melanoma, 22.5%; with MDA-MB-231 breast, 60.1%; in the assay on RXF 393 renal it was 4.35% (active); with SF-268 CNS it was 17.1%. In addition, the growth in the assay with SF-295 CNS was -8.96% (active); in the assay with SF-539 CNS it was -11.9% (active); in the assay on UACC-257 melanoma, 59.3%; in the assay on M14 melanoma it was 55.6%; in the assay on HCT-15 colon it was 24.9%; in the assay on HT29 colon, 50.5%. The growth was -1.94% (active) in the assay on SNB-75 CNS; 20% in the assay on SNB-19 CNS; -31% (active) with U251 CNS; 16% in the assay with PC-3 prostate; 68.8% with SK-MEL-5 melanoma; 30.8% in the assay with UACC-62 melanoma. The figures for the growth with LOX IMVI melanoma and in the assay with SK-MEL-28 melanoma were 14.3% and 45%, respectively.
For the compound `Cc1oc(-c2ccccc2)nc1CN[C@@H]1C[C@@H]2C[C@H]([C@H]1C)C2(C)C`, the growth in the assay with DU-145 prostate was 65.5%; in the assay on K-562 leukemia, 11.6%; in the assay on MALME-3M melanoma, -61.7% (active); in the assay on MDA-MB-231 breast, 35.2%; in the assay on RXF 393 renal it was -78.7% (active); in the assay with SF-268 CNS it was 80.8%. Also, the growth in the assay with SF-295 CNS is 11%; in the assay with SF-539 CNS it was 14.8%; in the assay with UACC-257 melanoma, 8.4% (active); in the assay with M14 melanoma, -63.1% (active); in the assay with HCT-15 colon, 18.8%; with HT29 colon it was 7.34% (active). In addition, the growth with SNB-75 CNS is 79.2%; in the assay with SNB-19 CNS it was 37.6%; with U251 CNS, 41.2%; in the assay with PC-3 prostate it was 30.8%; with SK-MEL-5 melanoma it was -94.1% (active); with UACC-62 melanoma it was -32.6% (active). Besides, the growth in the assay on LOX IMVI melanoma is -95.5% (active); with SK-MEL-28 melanoma it was 2.07% (active).
Take `Oc1ccc(Cl)c(Nc2nc(SCCN3CCOCC3)nc3c2cnn3CC(Cl)c2ccc(Br)cc2)c1` (stereo not given): the growth was 35% with DU-145 prostate; -22.9% (active) in the assay on K-562 leukemia; 12.2% in the assay with MALME-3M melanoma; -3.97% (active) in the assay with MDA-MB-231 breast; -14.2% (active) in the assay on RXF 393 renal; 40.8% in the assay with SF-268 CNS. Also, the growth was 13% in the assay with SF-295 CNS; 29.2% in the assay with SF-539 CNS; 28.2% in the assay with UACC-257 melanoma; 25% in the assay with M14 melanoma; 8.41% (active) with HCT-15 colon; 6.18% (active) in the assay with HT29 colon. Further, the growth is 11.5% in the assay on SNB-75 CNS; 37.8% in the assay on SNB-19 CNS; 23.9% in the assay on U251 CNS; 14.5% with PC-3 prostate; 16.6% in the assay on SK-MEL-5 melanoma; 39.9% in the assay with UACC-62 melanoma. Also, the growth was -59.3% (active) in the assay on LOX IMVI melanoma and 32% in the assay on SK-MEL-28 melanoma.
In the case of `Cc1nc(Nc2ccccn2)sc1C1=NNC(c2ccccc2F)C1` (stereo not given), the growth in the assay with DU-145 prostate was 67.4%; in the assay with K-562 leukemia, 15.1%; in the assay on MALME-3M melanoma, 63.8%; with MDA-MB-231 breast, 47.5%; in the assay on RXF 393 renal it was 87.5%; with SF-268 CNS it was 78.2%. The growth is 39.6% in the assay with SF-295 CNS; 32.4% with SF-539 CNS; 83.2% in the assay on UACC-257 melanoma; 52.6% with M14 melanoma; 20.8% in the assay on HCT-15 colon; 30.4% in the assay with HT29 colon. Moreover, the growth in the assay on SNB-75 CNS was 62.3%; with SNB-19 CNS it was 56.1%; in the assay with U251 CNS it was 51%; in the assay on PC-3 prostate, 58.5%; in the assay with SK-MEL-5 melanoma it was 48.7%; in the assay with UACC-62 melanoma it was 29.4%. The growth was 31.5% in the assay with LOX IMVI melanoma and 65.9% in the assay on SK-MEL-28 melanoma.
